This note sets out measurements from PubChem BioAssay AID2061324 (National Center for Advancing Translational Sciences (NCATS), 2025).

Results filed as inconclusive are left out. Calls of active or inactive are those of the source. Calls follow the shape of the dose curve; as a rule, active = well fitted inhibition curve with a large enough effect; inconclusive = small, poorly fitted or top-dose-only effect; inactive = flat fitted curve, though single readings scatter.

The assay in a line: Identification of antibody-drug conjugate (ADC) payloads which are substrates of ATP-binding cassette drug efflux transporters: ABCG2-HEK293-pcDNA cell line. The following applies: ABCG2-HEK293 transfected cells viability, CellTiter-Glo, 48 h. The text has this: Antibody-drug conjugates (ADCs) feature an antibody recognizing a specific protein joined to a potent toxic payload. Numerous antibody-drug conjugates have received FDA approval; however, clinical resistance arises. Resistance mechanisms include decreased expression or mutation of the antibody target, impaired payload release, or increased expression of ATP-binding cassette (ABC) efflux transporters associated with multidrug resistance. We therefore sought to characterize the interaction of ABC multidrug transporters with ADC payloads. We performed a high-throughput screen with 27 common ADC payloads using cells lines expressing ABC transporters P-glycoprotein (P-gp, encoded by ABCB1) or ABCG2 (encoded by ABCG2). Confirmatory assays were also performed using cells transfected to express P-gp, ABCG2, or MRP1 (encoded by ABCC1). Several commonly used ADC payloads were substrates of P-gp, including calicheamicin gamma1, monomethyl auristatin E, DM1, and DM4. All the pyrrolobenzodiazepines tested - SJG136, SGD-1882, SG2057, and SG3199 - were substrates of P-gp, ABCG2, and MRP1. […] These findings highlight the risk of transporter-mediated resistance with certain ADC payloads and underscore the importance of selecting payloads that evade ABC transporter recognition in future ADC development.
HEK-293 cells were transfected with empty vector (pcDNA) or vector containing the human ABCB1 (MDR-19), ABCG2 (R-5), or ABCC1 gene (MRP1) and were maintained in EMEM with 2 mg/mL G418 added to maintain transporter expression. The HeLa derivative KB-3-1 and the P-gp overexpressing KB-8-5-11 subline were maintained in DMEM; KB-8-5-11 additionally received 100 ng/mL colchicine. H460 parental cells were obtained from the Division of Cancer Treatment and Diagnosis Tumor Repository, National Cancer Institute at Frederick, MD and were cultured in RPMI. The ABCG2 expressing subline H460 MX20 was generated by selecting H460 cells in 20 nM mitoxantrone. Media in all cases was supplemented with 10% FBS and 1% penicillin-streptomycin. We explored 27 common ADC payloads, in two orthogonal, paired cell line sets-a drug selected and transfected set for each transporter--to identify substrates of the ABC transporters P-gp and ABCG2. Compounds were sourced from Levena Biopharma (San Diego, CA), Selleck Chem (Houston, TX), ChemieTek (Indianapolis, IN), or Microsource Discovery Systems (Gaylordsville, CT). Screening was performed as previously described. Briefly, cells were plated at a density of 500 cells/well in 1536 well plates with compounds added using a 1536-head pin tool (Kalypsys, San Diego CA). Cells were incubated with cytotoxic drugs and processed with CellTiter Glo reagent (Promega, Madison, WI) to determine viability after 48 hours. P-gp substrates were identified by comparing compound activity between paired sets of low-expressing (sensitive) and over-expressing (resistant) cell lines.
Background: In ATP-based viability assays light output follows the ATP content of the culture.
Take `CC[C@@]1(O)C(=O)OCc2c1cc1n(c2=O)Cc2cc3ccccc3nc2-1`: the Potency was 15 nM (active).
Next, `COc1cc2cc(c1Cl)N(C)C(=O)C[C@H](OC(=O)C(C)C)[C@]1(C)O[C@H]1[C@H](C)[C@@H]1C[C@@](O)(NC(=O)O1)[C@H](OC)C=CC=C(C)C2`: 1.1 nM (active); `CC[C@H](C)[C@H](NC(=O)[C@H]1CCCCN1C)C(=O)N(C)[C@H](C[C@@H](OC(C)=O)c1nc(C(=O)N[C@@H](Cc2ccccc2)C[C@H](C)C(=O)O)cs1)C(C)C`: 23.8 nM (active).
As to `COc1cc2cc(c1Cl)N(C)C(=O)C[C@H](OC(=O)[C@H](C)N(C)C(=O)CCS)[C@]1(C)OC1[C@H](C)C1C[C@@](O)(NC(=O)O1)[C@H](OC)/C=C/C=C(\C)C2` (some centres not stated), the Potency is 9.5 nM (active).
To `COc1cc2cc(C(=O)N3C[C@@H](CCl)c4c3cc(O)c3ccccc43)[nH]c2c(OC)c1OC` belongs 7.5 nM (active); to `COc1cc2cc(c1Cl)N(C)C(=O)C[C@H](OC(=O)[C@H](C)N(C)C(=O)CCC(C)(C)S)[C@]1(C)OC1[C@H](C)C1C[C@@](O)(NC(=O)O1)[C@H](OC)/C=C/C=C(\C)C2` (some centres not stated), 2.4 nM (active); to `CC[C@H](C)[C@@H]([C@@H](CC(=O)N1CCC[C@H]1[C@H](OC)[C@@H](C)C(=O)N[C@H](C)[C@@H](O)c1ccccc1)OC)N(C)C(=O)[C@@H](NC(=O)[C@H](C(C)C)N(C)C)C(C)C`, 9.5 nM (active).
